697 NFkB inh: lowers PMA/ionomycin-induced NF-kB signal in 697 B cells | 697 B-cell NF-kB luciferase reporter, 16 h | inhibition, % at 4 µM | actives 0.33% (n = 330,000) | AID 435022; in the data active = inhibition above about 35%
Jurkat NFkB inh: lowers PMA/ionomycin-induced NF-kB signal in Jurkat cells. PMA/ionomycin-induced NF-kB luciferase reporter, luminescence. inhibition, % at 4 µM. actives 0.53% (n = 330,000); in the data active = inhibition above about 50%
ANO1 block: inhibitors of mouse TMEM16A calcium-activated chloride channel; Q8BHY3; HEK293 TMEM16A/YFP iodide influx fluorescence, ionomycin; normalized B-score (activity score, 25-100; higher = stronger inhibition) at 10 µM; actives 1.2% (n = 310,000);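 active = ratio plate-corrected score three or more library SD toward inhibition, starting fluorescence score within five deviations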;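 also: score derived from kinetic fluorescence span divided by baseline fluorescence per well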
aSyn 5UTR inh: MLPCN primary screen, SNCA 5' untranslated region. alpha-synuclein 5'UTR reporter, inhibitor activity. inhibition, % (tested at 7.5 µM). AID 1813. actives 0.82% (n = 300,000); in the data active = inhibition above about 60%;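 also: H4 neuroglioblastoma cells stably carrying SNCA 5'UTR luciferase fusion; 0% = DMSO wells and 100% = positive control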
ANO1 activ: activators or potentiators of mouse TMEM16A chloride channel | actives 0.3% (n = 340,000) | B-score at 10 µM | HEK293 TMEM16A/YFP-H148Q/I152L, iodide quench fluorescence; active compounds read low | Q8BHY3;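 active = fluorescence-ratio B-score plate-corrected deviation score at least 3 library SD below zero, with starting fluorescence score within 5 deviations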;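 also: channel opened by trigger with iodide after compound preincubation; score built on the fluorescence ratio of max minus min over baseline; more negative score means more quench and so TMEM16A activation or potentiation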
KLF5 inhibitor: kruppel-like factor 5 inhibition | DLD-1 KLF5 promoter-luciferase reporter, luminescence | actives 0.23% (n = 290,000) | inhibition, % at 5 µM | AID 1700;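 active = inhibition above a per-plate limit of that plate's mean compound inhibition plus 3 SD, cut at about 60% in these data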;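 also: 0% = DMSO wells and 100% = LY294002 at 200 µM; higher means less KLF5 promoter-driven luciferase light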
TMEM16A reconf: reconfirmed blocker of mouse TMEM16A calcium-activated chloride channel; shares compounds with ANO1 block; HEK293 TMEM16A/YFP-H148Q, iodide quench fluorescence; ionomycin added to raise cell calcium; inhibition, % at 10 µM; actives 39% (n = 2,300); AID 652189;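 active = mean duplicate percent inhibition, scaled so buffer wells are 0 and the reference blocker 100, over three buffer SD above buffer mean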
HEK293 Ca mobil: counter-screen for TMEM16A inhibitors: effect on calcium mobilization. actives 2% (n = 2,300). calcium response (% of ionomycin), % at 10 µM. shares compounds with ANO1 block. TMEM16A/YFP HEK293, Fluo4 calcium mobilization;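 active = duplicate-averaged calcium signal over 20% of the ionomycin maximum, relative to buffer baseline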;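 also: each well's signal is peak minus trough fluorescence divided by its pre-addition baseline; 0% = buffer wells and 100% = ionomycin wells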
Parental YFP cnt: counter-screen for TMEM16A inhibitors: effect in parental YFP-HEK293 cells | shares compounds with ANO1 block | iodide YFP quench, ionomycin | YFP ratio F(max-min)/F0 at 10 µM | 2,300 tested, under 10 active | AID 652233;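 active = yellow fluorescent protein signal ratio exceeding the buffer control mean by over 5 SD of those controls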;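 also: ratio is mean of duplicate wells from kinetic YFP trace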
ClC-1 rat inh: blocks the rat ClC-1 voltage-dependent chloride channel; AID 652236; ratio percent, % at 10 µM; CHO ClC-1-YFP, iodide influx fluorescence quench; iodide control reads 0, buffer control 100; 2,300 tested, under 10 active; shares compounds with ANO1 block;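 active = duplicate-mean ratio percent above the mean of iodide-only control wells, which defines zero, plus 5 of their SD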;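 also: higher percent means stronger block of ClC-1 iodide influx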
Target sequence (P35524 whole entry, looked up): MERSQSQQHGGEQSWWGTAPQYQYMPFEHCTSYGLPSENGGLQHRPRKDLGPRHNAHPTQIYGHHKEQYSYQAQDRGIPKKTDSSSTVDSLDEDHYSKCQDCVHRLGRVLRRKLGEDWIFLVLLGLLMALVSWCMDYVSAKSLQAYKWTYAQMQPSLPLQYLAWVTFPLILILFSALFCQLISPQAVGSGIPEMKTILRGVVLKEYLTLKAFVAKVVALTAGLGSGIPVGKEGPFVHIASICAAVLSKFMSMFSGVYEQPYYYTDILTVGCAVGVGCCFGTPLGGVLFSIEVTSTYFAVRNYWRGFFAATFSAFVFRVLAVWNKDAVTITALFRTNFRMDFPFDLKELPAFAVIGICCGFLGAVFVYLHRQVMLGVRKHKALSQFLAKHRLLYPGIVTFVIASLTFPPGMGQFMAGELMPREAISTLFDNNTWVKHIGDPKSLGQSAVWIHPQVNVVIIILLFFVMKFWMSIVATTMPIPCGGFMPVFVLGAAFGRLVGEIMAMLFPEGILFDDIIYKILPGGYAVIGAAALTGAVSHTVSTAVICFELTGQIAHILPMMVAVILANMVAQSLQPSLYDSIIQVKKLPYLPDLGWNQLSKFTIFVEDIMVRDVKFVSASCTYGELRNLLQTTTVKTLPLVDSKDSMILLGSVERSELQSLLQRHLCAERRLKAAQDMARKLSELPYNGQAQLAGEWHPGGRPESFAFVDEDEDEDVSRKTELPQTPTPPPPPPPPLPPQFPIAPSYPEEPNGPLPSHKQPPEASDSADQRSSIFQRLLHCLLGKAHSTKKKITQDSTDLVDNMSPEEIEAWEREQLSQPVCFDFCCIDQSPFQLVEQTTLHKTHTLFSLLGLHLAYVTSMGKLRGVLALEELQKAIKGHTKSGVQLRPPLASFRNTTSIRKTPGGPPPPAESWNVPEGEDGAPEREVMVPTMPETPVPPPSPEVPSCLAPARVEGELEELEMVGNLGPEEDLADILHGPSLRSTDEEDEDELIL
An asterisk follows results filed as active; i = inactive; · = not tested or not shown. A selection: hits, their analogues and other compounds. The true share with any hit is near 2.5%.

SMILES	697 NFkB inh	Jurkat NFkB inh	ANO1 block	aSyn 5UTR inh	ANO1 activ	KLF5 inhibitor	TMEM16A reconf	HEK293 Ca mobil	Parental YFP cnt	ClC-1 rat inh
O=C(CSc1ccc(F)cc1)N1CCC(c2nc3ccccc3s2)CC1	1	16	100*	-7	i	-2	29%*	i	-1.2	-6
CCN1C=C(Cc2ccc(F)cc2)C2=C(C1)C(c1ccc(F)cc1)C(C#N)=C(N)O2 (configuration not stated)	6	-6	25*	-7	i	-33	i	i	-1.1	-6
NS(=O)(=O)c1ccc(NCc2ccccc2OCc2ccc(F)cc2)cc1	-19	11	100*	35	i	0	i	i	-0.93	-2
CCN(CC)S(=O)(=O)c1ccc(-c2nnc(SCC(=O)Nc3cc(OC)cc(OC)c3)o2)cc1	11	5	100*	4	i	-8	i	i	-1.4	4
Cc1ccc(C(C)C)c(Oc2nnnn2-c2ccccc2)c1	5	24	25*	24	i	-13	26%*	i	-0.9	-8
Fc1ccccc1CSc1nnc(-c2cccnc2)o1	-67	-80	i	-69	i	-66	·	·	·	·
CNC(=S)Nc1ccc(-c2nc3ccc(C)cc3s2)cc1	-161	-128	i	-91	i	-147	·	·	·	·
COc1ccc(OC2C(=O)N(Cc3ccc4c(c3)OCO4)C2c2cccs2)cc1 (configuration not stated)	-37	0	100*	33	i	-3	28%*	i	-0.88	-4
Cc1c(/C=N/NC(=O)c2ccccc2O)c2ccccn2c1C(=O)c1ccc(F)cc1	2	9	100*	14	i	-1	34%*	i	-0.92	-14
CCCCCCC(=O)Nc1ccc(C(=O)N/N=C/c2cccnc2)cc1	-79	-13	i	-1	i	7	·	·	·	·
CC(C)(C)c1ccc(OCc2ccc(C(=O)Nc3cccnc3)o2)cc1	-72	10	25*	-170	i	-151	25%*	i	-0.99	-14
CC(C)c1ccc(N(CC(=O)NCCCN2CCOCC2)S(=O)(=O)c2ccccc2)cc1	5	1	·	·	i	·	·	·	·	·
Cc1cc(NC(=O)CSCC(=O)Nc2ccccc2Oc2ccccc2)no1	-31	-2	i	25	i	·	·	·	·	·
Cc1cccc(C(=O)NNC(=S)NC(=O)c2cccs2)c1	-23	3	i	5	i	14	·	·	·	·
Cc1ccc(C2=NN(CC(=O)NCCN(CC(C)C)CC(C)C)C(=O)CC2)cc1	-18	-11	i	30	i	-15	·	·	·	·
COc1ccc(-c2csc(/C(C#N)=C\c3ccc(OC)c([N+](=O)[O-])c3)n2)cc1	11	-15	i	19	i	-20	·	·	·	·
O=C(Nc1ccccc1Oc1cccnc1)C1CCCN(Cc2ccc(F)cc2)C1 (configuration not stated)	19	7	i	8	i	-21	·	·	·	·
O=C(COc1ccccc1[N+](=O)[O-])OCC(=O)c1ccc(Br)s1	19	8	·	·	i	·	·	·	·	·
COc1ccccc1OCc1ccc(C(=O)Nc2ccncc2)o1	8	27	100*	4	i	-18	34%*	i	-0.84	-7
